# Source: PubChem
# Only some compounds are listed: those with a hit (about 3.3% of all), similar ones and a draw of the others.
# HNF4A DNA FP: change in binding of human HNF4 alpha to DNA; P41235; HNF4a-FITC DNA binding, fluorescence polarization, 1 h; activity change, % at 10 µM; hit rate 0.3% among 360,000; AID 1224865; in the data active = activity change above about 30%, passing the limit was not always enough
# Rpn11 inh: inhibitors of human proteasome Rpn11. O00487. human 26S proteasome, Ub4-pepOG fluorescence polarization; 20S core pre-blocked with epoxomicin. inhibition, % at 20 µM. hit rate 0.59% among 360,000. AID 588493;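 active = inhibition at 20 µM, scaled to each plate's controls, above about 33%, limit read from the data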
# Target sequence (O00487 whole entry, looked up): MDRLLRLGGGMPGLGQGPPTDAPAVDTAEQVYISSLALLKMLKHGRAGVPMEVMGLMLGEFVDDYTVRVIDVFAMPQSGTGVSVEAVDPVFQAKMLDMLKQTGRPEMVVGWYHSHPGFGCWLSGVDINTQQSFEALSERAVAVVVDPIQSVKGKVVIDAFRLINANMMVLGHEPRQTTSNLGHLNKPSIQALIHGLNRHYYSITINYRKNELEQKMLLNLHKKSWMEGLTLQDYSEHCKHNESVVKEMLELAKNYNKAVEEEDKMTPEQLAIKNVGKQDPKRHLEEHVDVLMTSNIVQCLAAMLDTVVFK
# CTSL1 counter: blocks F. hepatica cathepsin L1 in PFM18AAP counter-screen. recombinant F. hepatica cathepsin L1, Z-Leu-Arg-MCA fluorescence. inhibition, % at 5.96 µM. hit rate 0.49% among 300,000;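 active = inhibition above the mean of all tested compounds plus 3 SD, set per screening campaign, cut at about 17% in these data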;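 also: 0% = plate median of test compound wells and 100% = 1 µM Z-Phe-Ala-diazomethylketone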
# CendR NRP1 mod: alters CendR peptide binding to human NRP-1; hit rate 0.85% among 360,000; inhibition, % at 25 µM; FAM-RPARPAR peptide binding to NRP-1, fluorescence polarization; O14786;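 active = inhibition or corrected inhibition above about 18%, plus a signal ratio from 0.5 to 1.5, limit read from the data, passing the limit was not always enough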
# PHOSPHO1 inh: PHOSPHO1 (human) inhibition; Q8TCT1; recombinant PHOSPHO1, absorbance phosphatase assay; inhibition, % at 13.3 µM; hit rate 1.1% among 290,000; AID 1565; in the data active = inhibition above about 60%
# Target sequence (Q8TCT1 whole entry, looked up): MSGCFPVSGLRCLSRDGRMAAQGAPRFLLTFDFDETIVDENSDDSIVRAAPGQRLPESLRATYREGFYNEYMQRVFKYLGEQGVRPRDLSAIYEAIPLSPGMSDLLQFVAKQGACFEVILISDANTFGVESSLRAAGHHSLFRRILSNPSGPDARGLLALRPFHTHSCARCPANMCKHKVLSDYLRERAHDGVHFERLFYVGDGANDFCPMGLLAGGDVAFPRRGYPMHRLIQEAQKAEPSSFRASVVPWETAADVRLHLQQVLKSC
# TPT1 inhibitor: C. albicans TPT1 enzyme inhibition; inhibition, % at 5 µM; recombinant caTPT1, FP RNA substrate dephosphorylation; hit rate 0.81% among 300,000; AID 1962;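 active = inhibition above the mean of all tested compounds plus 3 SD, set per screening campaign, cut at about 24% in these data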;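 also: plate controls were DMSO alone for no effect and ferristatin control at 100 nM for full effect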
# Rpn11 confirm: confirmation of human proteasome Rpn11 inhibitors; shares compounds with Rpn11 inh; purified human 26S proteasome, Ub4-pepOG fluorescence polarization; proteasome pretreated with epoxomicin; inhibition, % at 20 µM; hit rate 29% among 1,900
# MMP-2 inh: counter-screen for RPN11 inhibitors: inhibition of human MMP-2; hit rate 4% among 1,900; recombinant MMP-2, FRET peptide cleavage fluorescence; inhibition, % at 20 µM; AID 602330; shares compounds with Rpn11 inh;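 also: human MMP-2 activated beforehand with APMA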
# Thrombin FP: thrombin (bovine) inhibition counter-screen | inhibition, % at 20 µM | AID 602333 | shares compounds with Rpn11 inh | bovine thrombin cleavage of Ub4-pepOG, fluorescence polarization | hit rate 13% among 1,900;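 active = mean inhibition at least 40% at 20 µM, or signal 3 deviations below plate average, so some actives read negative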;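 also: plate controls were thrombin with DMSO for no effect and buffer wells lacking thrombin for full effect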
# * hit, by the source's call; · = not tested or not shown. Rule as the data show it, unless noted: active = inhibition above about 40%; inactive = the rest.
SMILES,HNF4A DNA FP,Rpn11 inh,CTSL1 counter,CendR NRP1 mod,PHOSPHO1 inh,TPT1 inhibitor,Rpn11 confirm,MMP-2 inh,Thrombin FP
COc1ccc2oc(C(=O)NCc3cc(OC)c(OC)cc3OC)c(C)c2c1,4,12,4,-1,20,1,·,·,·
Cc1cc(C)c2cc(C#N)c(N3CCCN(S(=O)(=O)c4ccccc4)CC3)nc2c1,·,·,1,·,·,2,·,·,·
FC(F)(F)c1nc2ccccc2nc1N/N=C\c1ccccc1,-8,3,3,0,-4,-4,·,·,·
Cn1cncc1C#Cc1ccc2cc(C3(O)CCCCC3)oc(=O)c2c1,3,47*,·,-51,·,·,90*,6,31
O=c1[nH]c2ccccc2c2nc3ccccn3c12,-1,-2,5,-6,-4,-3,·,·,·
CN1C(=O)N(CC(=O)N2CCN(c3ccccc3F)CC2)C(=O)C12CCCCC2,0,5,·,2,·,·,·,·,·
Cc1nc(SCc2nc3cc(Cl)c(F)cc3[nH]2)c2oc3ccccc3c2n1,6,75*,·,-30,·,·,64*,-7,36
COc1ccc(/C=C2\CCCC3C2=NN(C(=O)CSc2ncn[nH]2)C3c2ccc(OC)cc2)cc1 (centres undefined),-1,41*,1,1,-24,6,-16,-28,-14
CC1CC(O)C(C)CN1 (centres undefined),-2,9,·,-8,-37,·,·,·,·
COc1ccc2nc(C)cc(SCC(=O)N/N=C/c3c(OC)ccc4ccccc34)c2c1,17,51*,-2,-13,-7,-1,10,-43,6
Nn1c(Cc2cccc3ccccc23)n[nH]c1=S,5,-12,0,13,40,-4,·,·,·
Cn1c(C(=O)NCCCN2CCCCCC2)cc2c(=O)n(C)c3ccccc3c21,8,68*,1,-1,-10,-2,-8,-39,-7
CC(C)(C)NC(=O)C(c1ccccc1)N(C(=O)C1CSC(=O)C1)c1ccccc1 (centres undefined),0,2,-3,7,0,1,·,·,·
COc1ccc(C(=O)Nc2nc3nc(-c4ccccc4)cc(=O)n3[nH]2)cc1,-26,69*,·,-11,10,·,-4,4,-22
CC/C(=N/Nc1cccc(Cl)c1)c1cnnc(SC)n1,15,56*,-1,11,-3,5,4,0,-23
Cn1c2ccccc2c2cc(C(=O)OCC(=O)N3CC(=O)Nc4ccccc43)sc21,28,65*,0,-42,44,12,121*,-21,88*
Cc1cc(C(F)(F)F)c(C#N)c(SCC(=O)Nc2nc3cc(Br)ccc3s2)n1,3,53*,-4,-20,-17,15,30,7,-13
CCC(C)(C)NC(=O)Cc1ccc(OC)c(OC)c1,0,138*,-2,-2,11,2,6,-15,-8
Brc1ccc(-c2nnc3ccc(N4CCN(c5ccccc5)CC4)nn23)cc1,1,62*,0,1,21,0,-5,-28,-16
CC(=O)N1CCC2(CC1)C(C#N)=C(N)Oc1c2sc2nc(C)cc(C)c12,0,5,-2,-11,6,0,·,·,·
COc1cc(/C=N/NC(=O)c2ccc(O)cc2)ccc1OCC(=O)Nc1cccc([N+](=O)[O-])c1,6,116*,2,-6,8,1,9,-18,-3
O=[N+]([O-])c1ccc(NN=Cc2cccc3ccccc23)cc1,27,51*,·,-6,·,·,14,-12,6
O=c1c(-c2ccc(O)cc2)coc2cc(OC3OC(CO)C(O)C(O)C3O)ccc12 (centres undefined),0,2,3,-6,13,1,·,·,·
CC(C)C(=O)Nc1ncc(Cc2cccc(Cl)c2)s1,-1,-2,6,-16,43,-2,·,·,·
CSc1ccc(NC(=O)CSc2nc3[nH]c(=O)cc(O)c3s2)cc1,-22,40*,·,-72,·,·,42*,31,18
SMILES,HNF4A DNA FP,Rpn11 inh,CTSL1 counter,CendR NRP1 mod,PHOSPHO1 inh,TPT1 inhibitor,Rpn11 confirm,MMP-2 inh,Thrombin FP
Clc1ccc(Br)cc1-c1nc(-c2ccncc2)no1,5,88*,-1,-2,17,0,32,21,-4
COc1c(Cl)cc(Cl)cc1/C=N/n1cnnc1,-1,-22,2,-1,32,-7,·,·,·
Cc1c2cnn(CC(=O)Nc3c(F)c(F)cc(F)c3F)c(=O)c2c(C)n1Cc1ccccc1F,-53,86*,1,-41,-13,2,134*,24,22
CC(=O)c1ccccc1N(C(=O)c1ccco1)C(C(=O)NC1CCCC1)c1ccc(C)cc1 (centres undefined),-1,5,4,1,36,-3,·,·,·
COc1ccc(S(=O)(=O)N(C)C[C@@H]2Oc3c(NS(=O)(=O)c4cn(C)cn4)cccc3C(=O)N([C@@H](C)CO)C[C@@H]2C)cc1,2,-4,·,-16,·,·,·,·,·
Cn1cc([C@@H]2C[C@H]3CN(Cc4cccc(Cl)c4)C(=O)[C@]34CCCN24)c2ccccc21,25,55*,-1,-64,11,22,53*,-26,65*
CCc1nnc(NC(=O)CSC(=S)N2CCOCC2)s1,-1,2,-1,-2,38,1,·,·,·
CCCNC(=O)C1(C)CCCN(C(=O)c2ccccc2OC)C1 (centres undefined),0,-2,·,-11,·,·,·,·,·
CN1CCN(C(c2ccc(Cl)cc2)c2cc(Cl)c3cccnc3c2O)CC1 (centres undefined),0,46*,-1,-4,-101,0,44*,28,-8
OCC[C@@H]1C[C@@H](O)[C@H](O)[C@]2(CCCc3ccccc3O2)O1,-5,-7,-1,6,-30,-2,·,·,·
O=C(Nc1ccc(F)cc1)Nc1nnc(-c2ccncc2)s1,-1,66*,3,-27,-6,-3,41*,-2,3
Cc1cccc(NCc2ccc(O)c3ncccc23)c1,-1,20,-1,13,40,-3,·,·,·
O=C(COc1cccc2ccccc12)N1c2ccccc2CCc2ccccc21,0,3,3,-2,46,-5,·,·,·
COc1ccc(C(=O)NCCc2ccccc2)cc1OC,-5,2,-2,-1,8,-1,·,·,·
O=C(CSc1nnc(-c2cccc(Br)c2)o1)N1CCNC1=O,-1,5,·,3,·,·,·,·,·
Cc1ccc2cc(/C=N/NC(=O)c3ccc(F)cc3)c(Cl)nc2c1,1,8,-2,-1,9,2,·,·,·
